Test results reported in article PMC7819943, “Rice protein-binding microarrays: a tool to detect cis-acting elements near promoter regions in rice”.
Over roughly 39,000 sequences, “fluorescence intensity (a.u.)” has its median near 4,300; the highest 2% begin near 39,000. For the sample, the highest values were picked, then their nearest neighbours and some sequences at random.

Biological target: T1, OsSMF1 (Oryza sativa, UniProt Q6ZLB0 1-436)
T1 sequence: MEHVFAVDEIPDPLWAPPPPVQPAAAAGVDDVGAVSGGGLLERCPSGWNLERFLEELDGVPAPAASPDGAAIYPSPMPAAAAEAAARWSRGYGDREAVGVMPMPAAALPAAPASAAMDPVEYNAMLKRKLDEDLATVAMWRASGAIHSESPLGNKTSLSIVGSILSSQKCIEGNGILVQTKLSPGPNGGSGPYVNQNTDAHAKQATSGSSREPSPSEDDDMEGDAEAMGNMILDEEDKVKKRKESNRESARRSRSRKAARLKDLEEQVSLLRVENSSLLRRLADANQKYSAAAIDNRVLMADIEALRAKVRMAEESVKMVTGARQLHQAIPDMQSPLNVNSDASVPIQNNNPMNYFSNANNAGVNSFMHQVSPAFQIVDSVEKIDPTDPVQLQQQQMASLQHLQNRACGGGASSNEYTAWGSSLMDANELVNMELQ
Assay: protein-binding microarray (RPBM); PBS, 2% BSA, 51.3 ng/ul salmon testes DNA, 50 uM zinc acetate, 200 nM TF, 25 C, 1 h; high values mean tight binding
Conditions: protein: recombinant; tags: N-terminal polyhistidine and DsRed monomer fusion (pET32a); chain copies: 2; label: CyDye5-dUTP incorporated in the synthesized complementary strand; 3' TTTTT single-stranded linker to array surface; dsDNA, one strand shown
In short: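 Transcription factors, each fused N-terminally to a polyhistidine tag and DsRed, were expressed in E. coli BL21-CodonPlus and purified on Ni–NTA. A custom Agilent array was made double-stranded by primer extension with Cy5-dUTP and blocked with 2% BSA. It was incubated with 200 nM protein in PBS, 2% BSA, salmon testes DNA and 50 µM zinc acetate at 25 °C for 1 h, then washed. The binding signal is per-feature fluorescence intensity (arbitrary units) read on an Axon 4000B scanner.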

Sequence | binding signal
TGTTAGAAAGTCTTATAATATAAAACGGAGGAAATATTTACGGAGTCACCTAGTGCAG | 6480 fluorescence intensity (a.u.)
ATCGATCAGGCAATGAACCCATTATTGTTTGCCTCCAAAACGGAGTCACCTAGTGCAG | 34100 fluorescence intensity (a.u.)
TTTGACATAGATGTGTTCCTCTAATGACATAGATGTGTTCCGGAGTCACCTAGTGCAG | 3230 fluorescence intensity (a.u.)
GTAACTAAAGATACAAAATTATTAGTGTAACCGGAGGCATCGGAGTCACCTAGTGCAG | 34600 fluorescence intensity (a.u.)
CGACTACGAGACGCGAGGTTGAAGACAAGTAAGTACTCCTCGGAGTCACCTAGTGCAG | 65500 fluorescence intensity (a.u.)
CGCACACATGAGCTCATGATGTGAACGTGATGATGGTGCGCGGAGTCACCTAGTGCAG | 48500 fluorescence intensity (a.u.)
ATGTTTAGTTCCACGTCAAAATTGGAAGTTTGAAGAAATTCGGAGTCACCTAGTGCAG | 3980 fluorescence intensity (a.u.)
TTTTCGGATCAAATTGCCACGTAAGCGCCACGTCAGATGACGGAGTCACCTAGTGCAG | 16000 fluorescence intensity (a.u.)
GCGCCCCATCCACGCGTCATGCATCCACGTCGGGGCTGCACGGAGTCACCTAGTGCAG | 11600 fluorescence intensity (a.u.)
GCCGTTGTCCGAAGGTTCAGCATATTGCTGACATATTGCCCGGAGTCACCTAGTGCAG | 4940 fluorescence intensity (a.u.)
CATCTATCATATAACAACAACACAATGACACAACACTGGACGGAGTCACCTAGTGCAG | 4510 fluorescence intensity (a.u.)
AAACGTAATCTAATAACAAAACAAATTACAGAACTGTAAACGGAGTCACCTAGTGCAG | 11100 fluorescence intensity (a.u.)
AGTATCAGATTCCAACTCACATGCCACGTCACATGCATGCCGGAGTCACCTAGTGCAG | 42200 fluorescence intensity (a.u.)
TCTAAGACTGAACTTTCCTGTATACATATATTTTGAAAAGCGGAGTCACCTAGTGCAG | 24600 fluorescence intensity (a.u.)
CATCCACGTGGTGCCGCACCTAACCAGCGTAGCAGTTGCTCGGAGTCACCTAGTGCAG | 5710 fluorescence intensity (a.u.)
AAGCTCCCCGGCCAGGCCGCCATCGGCCACGTGAGGTACTCGGAGTCACCTAGTGCAG | 4540 fluorescence intensity (a.u.)

Sequence | binding signal
CTCCATTTTCTCCGGTTTTCGCCGCAGAGTAGGAGCTGAACGGAGTCACCTAGTGCAG | 21400 fluorescence intensity (a.u.)
TAATTGGGGTGATGTGGCTAATTCTCAAAGCAGTTTTATACGGAGTCACCTAGTGCAG | 5820 fluorescence intensity (a.u.)
AACCGGGACTAAAGATCGTACCTTTAGTTACGATCTTTAGCGGAGTCACCTAGTGCAG | 28500 fluorescence intensity (a.u.)
TCATACTGCCATCATACCATCCTACAATAGACAAATTTAACGGAGTCACCTAGTGCAG | 54300 fluorescence intensity (a.u.)
TTCAAATGCCACCTAAGCGCCACGTCAACCCCATAGACTGCGGAGTCACCTAGTGCAG | 39500 fluorescence intensity (a.u.)
TTGTCAAATCATGGCGTCATTAGGCTTAAAAGATTCGTCTCGGAGTCACCTAGTGCAG | 4280 fluorescence intensity (a.u.)
CGTAACGCGATCGAGAACCGACTCAGCCGAGACTCATCGTCGGAGTCACCTAGTGCAG | 3710 fluorescence intensity (a.u.)
TTCACACCCAGATAAATACAGCCTACTAGACCAATAGCCACGGAGTCACCTAGTGCAG | 40000 fluorescence intensity (a.u.)
GATAGGAGGGGATAACTTGTTTCATATTTTGTGCCGGGTTCGGAGTCACCTAGTGCAG | 3710 fluorescence intensity (a.u.)
CCTTTCCCTCTCCACTCTCCACCATCCTCTGCAGCTGACTCGGAGTCACCTAGTGCAG | 3330 fluorescence intensity (a.u.)
CATAGTGCAGGGGAGAAGCCAGGGAAGAGGGAGGTGACGTCGGAGTCACCTAGTGCAG | 3290 fluorescence intensity (a.u.)
CGTCGCCTCGCCTCGTCACGGCCGCCTCCGCCATCGCCTCCGGAGTCACCTAGTGCAG | 6060 fluorescence intensity (a.u.)
TCTGCTGATGATCTCTCTCTCTCTCTGTTTCAAAGCTGATCGGAGTCACCTAGTGCAG | 44700 fluorescence intensity (a.u.)
CCTTAGGCTACGTTGGCTTTTGCATTTTGGCGTGGATTTTCGGAGTCACCTAGTGCAG | 14400 fluorescence intensity (a.u.)
CATCAGATGCGCCCATCGCTTGAAGGAGAGACGCCGAGACCGGAGTCACCTAGTGCAG | 27300 fluorescence intensity (a.u.)
